# Compound activity (PubChem)
# Shown are actives, neighbours in structure and some others; about 3.5% of the full set was active somewhere.
# BoNT-F LC inh = BoNT/F light chain protease inhibitors, primary screen, biochemical, flow cytometry, MLPCN library; Botulinum neurotoxin type F light chain protease (Clostridium botulinum); Multiplex microsphere protease cleavage assay; inhibition, % at 10 µM; 360,000 tested, 0.22% active; AID 588497, 2011; in the data active = inhibition above about 35%, passing the limit was not always enough; inconclusive = no clear call, values can overlap the other calls; also: plate controls were buffer without enzyme for full effect and enzyme alone for no effect
# Anthrax LF inh2 = Bacillus anthracis LF protease inhibitors, primary screen, biochemical, multiplex microsphere, MLPCN library; Lethal factor (Bacillus anthracis), P15917; multiplex microsphere protease cleavage assay; inhibition, % at 10 µM; 360,000 tested, 0.12% active; AID 588501, 2011; also: plate controls were buffer without enzyme for full effect and enzyme alone for no effect
# Target sequence (P15917 whole entry, looked up): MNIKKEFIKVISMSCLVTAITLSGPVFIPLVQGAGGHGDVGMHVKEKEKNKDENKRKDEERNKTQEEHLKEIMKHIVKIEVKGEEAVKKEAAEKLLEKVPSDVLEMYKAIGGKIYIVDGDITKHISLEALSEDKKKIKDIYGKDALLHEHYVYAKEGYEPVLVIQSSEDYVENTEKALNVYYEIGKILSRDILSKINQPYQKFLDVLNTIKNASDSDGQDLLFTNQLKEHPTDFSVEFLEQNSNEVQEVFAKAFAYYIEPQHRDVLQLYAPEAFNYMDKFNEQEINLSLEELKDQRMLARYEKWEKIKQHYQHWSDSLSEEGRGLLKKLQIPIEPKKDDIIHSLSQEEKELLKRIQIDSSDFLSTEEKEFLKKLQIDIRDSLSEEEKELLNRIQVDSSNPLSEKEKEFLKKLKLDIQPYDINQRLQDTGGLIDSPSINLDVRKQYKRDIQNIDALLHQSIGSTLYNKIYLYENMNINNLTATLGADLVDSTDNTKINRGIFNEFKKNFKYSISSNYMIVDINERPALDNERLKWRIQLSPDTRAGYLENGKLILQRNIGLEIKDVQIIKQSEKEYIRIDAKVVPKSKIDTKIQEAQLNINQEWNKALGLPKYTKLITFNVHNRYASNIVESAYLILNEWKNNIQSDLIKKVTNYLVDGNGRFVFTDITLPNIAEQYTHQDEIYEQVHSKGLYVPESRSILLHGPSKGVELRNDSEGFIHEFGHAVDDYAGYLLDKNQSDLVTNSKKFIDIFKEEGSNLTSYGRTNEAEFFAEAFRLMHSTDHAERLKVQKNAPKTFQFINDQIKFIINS
# Autofluor counter = flagged as autofluorescent in microsphere protease counterscreen; fluorescence intensity (concentration not given with the values); compound autofluorescence counterscreen, microsphere flow cytometry; active compounds read high; 360,000 tested, 3.1% active; in the data active = fluorescence intensity above about 16000; inconclusive = no clear call, values can overlap the other calls
# BoNT-A LC inh2 = BoNT/A light chain protease inhibitors, primary screen, biochemical, flow cytometry, MLPCN library. Botulinum neurotoxin type A light chain protease (Clostridium botulinum A str. ATCC 3502). multiplex microsphere protease substrate cleavage. inhibition, % at 10 µM. 360,000 tested, 0.17% active; also: plate controls were buffer without enzyme for full effect and enzyme alone for no effect
# * = called active by the depositor; ? = inconclusive. Rule as the data show it, unless noted: active = inhibition above about 30%; inconclusive = no clear call, values can overlap the other calls; inactive = below that.
SMILES,BoNT-F LC inh,Anthrax LF inh2,Autofluor counter,BoNT-A LC inh2
O=C(Cc1ccccc1)NCC(=O)N1CCCCCC1,3,2,22214*,2
COc1ccc(OC)c(NS(=O)(=O)c2ccc(Cl)s2)c1,-4,3,8504,1
O=C(CN1C(=O)CSc2ccccc21)Nc1ccccc1C(=O)N1CCOCC1,2,-1,22009*,3
COc1ccc(C(=O)c2ccc(N3CCOCC3)c([N+](=O)[O-])c2)cc1,3,1,4446,0
CCNC(=S)NNC(=O)Nc1ccccc1,-1,-5,23334*,0
CN(C)/N=C/c1c(O)ccc2ccccc12,-5,-3,2910,0
NNC(=O)CN1C(=O)C2(OCCO2)c2ccccc21,-7,-2,4029,0
COc1ccc(N2C(=O)CSC2c2ccc3c(c2)OCO3)cc1 (stereo not drawn),-2,2,16403*,-1
O=C(c1cnc(-c2ccc(Cl)cc2)s1)c1ccc(Cl)cc1Cl,-2,3,16515*,2
CCN1/C(=C\C(=S)Nc2ccccc2)Sc2ccccc21,-45,-5,3324,39*
CC(C)Oc1ccc(C(CC(=O)NCc2ccco2)c2ccccc2)cc1 (stereo not drawn),-3,-1,16645*,-1
CCOC(=O)c1[nH]c(C)c(C(=O)Nc2cccc(Cl)c2C)c1C,3,-4,19613*,3
Cn1c(CNC(=O)C2CCCCC2)cc2cc(Cl)ccc21,?,5,3777,1
Cc1ccc2[nH]c(=O)c(NC(N)=S)nc2c1,-3,-4,20753*,0
O=C(NCCCN1CCOCC1)c1ccc(CS(=O)(=O)c2ccc(Br)cc2)o1,-4,-2,4344,0
COc1ccc(/C=C/C(=O)c2cc(Cl)ccc2O)c(OC)c1,-8,-12,6049,-1
CC(C)c1nc(SCC(=O)NC2CCCC2)c2c(=O)n(C)c(=O)n(C)c2n1,-6,-2,4691,-4
O=C(CSc1ncn[nH]1)Nc1ccccc1-c1ccccc1,8,11,6683,3
CCOC(=O)c1ccc2c(c1)N(CC(=O)N1CCCC1)C(=O)C(C)(C)O2,-4,-2,23746*,?
CCOc1ccc(NC(=O)c2cc3c(=O)n(C)c4ccccc4c3n2C)cc1,-87,-14,18920*,-12
COC(=O)C1=C(C)NC(C)=C(C(=O)OC)C1/C=C/c1ccccc1,-4,-2,20052*,-2
CC(NC(=O)Cc1cccs1)c1ccncc1 (stereo not drawn),-8,-9,24187*,-4
COCCN(C(=O)COC(=O)Cc1ccc(Cl)cc1Cl)c1c(N)n(Cc2ccccc2)c(=O)[nH]c1=O,5,-3,5027,1
CCN1CCN(C(=O)c2ccccc2N(Cc2ccccc2)S(=O)(=O)c2ccc(C)cc2)CC1,1,-3,21954*,?
Cc1ccc(N/C(SCc2ccccc2C)=C(/C#N)C(=O)NCc2ccco2)cc1C,-2,-7,22786*,-1
SMILES,BoNT-F LC inh,Anthrax LF inh2,Autofluor counter,BoNT-A LC inh2
O=C(C[C@@H]1C/C=C\C[C@H](Cc2ccc(F)cc2)C(=O)OC[C@@H](c2ccccc2)NC1=O)NCCO,1,-6,2943,0
CSCCC(NC(=O)c1ccccc1Br)C(=O)N1CCCC(C(F)(F)F)C1 (stereo not drawn),5,1,6330,1
Cc1ccc(F)c(S(=O)(=O)NC(=O)C2(C)CCN2C(=O)CC2CCCCC2)c1 (stereo not drawn),-7,-3,3157,-1
CN(CCC(=O)c1ccccc1)CCC(=O)c1ccccc1,?,-1,4208,-5
OC1(c2cccc(C(F)(F)F)c2)CCN(Cc2nnnn2Cc2ccccc2)CC1,5,-1,2645,0
Cc1cccc(C)c1NC(=O)CSc1nnc(Cn2nnc(-c3ccccc3)n2)n1-c1ccccc1,0,1,19692*,?
c1ccc2c(c1)oc1c(NCC3CCCO3)ncnc12 (stereo not drawn),2,0,23180*,0
Cc1cc(C)c2oc(C(=O)N3CCN(C)CC3)cc(=O)c2c1,-45,3,3403,-3
CCNc1oc(-c2ccc(OC)cc2)nc1S(=O)(=O)c1ccc(Br)cc1,-7,-1,21449*,?
CSCCC(NC(=O)c1cncc(Br)c1)C(=O)O (stereo not drawn),7,-6,20225*,8
Cc1cc(C(F)F)n2nc(C(=O)Nc3ccccc3Br)nc2n1,0,-4,20530*,0
COc1cccc(C(C(=O)NC(C)(C)C)N(C(=O)CCC(=O)Nc2cc(C)on2)c2ccc3c(c2)OCCO3)c1OC (stereo not drawn),2,-1,5152,1
N/C(=N\OC(=O)c1ccc(Br)cc1)c1ccccc1,-5,-2,25293*,-5
COc1ccc(C)cc1NC(=O)COC(=O)c1c(-c2ccccc2)noc1C,-3,-3,3547,0
CCOCN(C(=O)Cn1cnc2ccccc21)c1c(C)cccc1CC,-2,-5,5182,0
COc1ccccc1CC(=O)Nc1ccc(S(=O)(=O)N(C)C2CCN(C)CC2)cc1,-7,-10,3013,0
Cc1cccc(C)c1NC(=O)C1c2ccccc2OCC(=O)N1CCCN1CCOCC1 (stereo not drawn),-5,-6,5556,0
O=C(CCl)Nc1ccccc1Sc1ccc(Cl)cc1,-5,1,20704*,-3
CCOC(=O)C1=C(C)NC(=O)C(C#N)C1c1ccco1 (stereo not drawn),-17,-1,18722*,?
COc1nc(-c2ccc(C)cc2)ccc1-c1noc(-c2ccco2)n1,-3,5,4596,1
C=CCOc1cccc(CNc2cccc(C(=O)O)c2)c1,4,-2,3328,0
Cc1ccc(Nc2c3c(nc4ncnn24)CCC3)cc1,-2,0,23876*,-1
CCCCn1c(SCC(=O)NC2CC2)nc2ccccc2c1=O,3,-10,5551,0
COc1cc(CNc2ncn[nH]2)cc(Br)c1OC,0,-2,23846*,?
O=C(CC1C(=O)NCCN1Cc1cccc(F)c1F)NCCCC1CCCC1 (stereo not drawn),6,-3,5635,0
SMILES,BoNT-F LC inh,Anthrax LF inh2,Autofluor counter,BoNT-A LC inh2
COC(=O)N(C)C[C@@H]1OCc2cnnn2CCCC(=O)N([C@H](C)CO)C[C@H]1C,4,-1,3549,0
COc1ccccc1C(=O)Nc1ccnn1C1CCN(Cc2ncc[nH]2)CC1,4,-4,5865,1
CC(C)C[C@H]1CN(CCCC[C@H]2CNC(=O)C(=O)N2Cc2ccccc2)C(=O)C(=O)N1CC1CCCCC1,-1,-9,5193,0
O=C(OCc1ccc(Cl)cc1)c1ccccc1C(=O)c1ccccc1,-8,-12,17651*,-3
CCCNC(=O)C1(C)CCCN(Cc2ccc3c(c2)OCO3)C1 (stereo not drawn),6,-6,3823,0
COc1ccc(C(CNC(=O)c2cccc(S(=O)(=O)N3CCCC3)c2)N2CCCC2)cc1 (stereo not drawn),14,-4,26904*,-23
O=C(Cn1cnc2ccccc21)NCCCN1CCOCC1,-7,-3,24254*,-4
